Laboratory results taken from PubChem BioAssay (EPA / NIEHS).
Values joined by “and” are separate entries in the source; they are usually repeats but may differ in a detail not shown here. Identical values can stand only once. Results filed as inconclusive are left out. Active and inactive are the calls of the source. How the source made its calls, unless noted: active means hit-call score of the fitted dose curve at least 0.9, where 1 is the maximum; inconclusive means response in the unintended direction; inactive means score below 0.9.

Read-out: ABC Transporter (ABCB11), ABCB11 (gene 8647)
Test: CLD_ABCB11_6hr: CellzDirect (CLD) Gene Expression Assay for ABC Transporter (ABCB11) at 6 hours (AID 2283675);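 further: hits raise ABCB11 mRNA level so AC50 marks induction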
Outline: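 Human primary hepatocytes (two donor preparations) given fresh chemical daily at multiple concentrations, vehicle 0.2% DMSO. ABCB11 mRNA induction measured 6 h after dosing by qNPA chemiluminescence versus DMSO; cytotoxicity annotated from morphology.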

| SMILES | outcome | AC50 |
| --- | --- | --- |
| CCC(C)Nc1c([N+](=O)[O-])cc(C(C)(C)C)cc1[N+](=O)[O-] (stereo unspecified) | inactive | – |
| CCc1ccc(C(=O)NN(C(=O)c2cc(C)cc(C)c2)C(C)(C)C)cc1 | – | 20 µM (active) |
| COC(=O)c1ccccc1S(=O)(=O)NC(=O)N(C)c1nc(C)nc(OC)n1 | inactive | – |
| O=[N+]([O-])/N=C1\NCCN1Cc1ccc(Cl)nc1 | inactive | – |
| N#Cc1c(Cl)c(Cl)c(Cl)c(C#N)c1Cl | – | 20 µM (active) |
| CCS(=O)(=O)c1cccnc1S(=O)(=O)NC(=O)Nc1nc(OC)cc(OC)n1 | inactive | – |
| O=[N+]([O-])c1c(Cl)c(Cl)c(Cl)c(Cl)c1Cl | inactive | – |
| CC1(C)C(C=C(Cl)Cl)C1C(=O)OC(C#N)c1ccc(F)c(Oc2ccccc2)c1 (stereo unspecified) | inactive | – |
| CN1CSC(=S)N(C)C1 | inactive | – |
| O=C1c2ccccc2C(=O)N1SC(Cl)(Cl)Cl | inactive | – |

Read-out: not listed separately
Test: CLD_ACTIN_6hr: CellzDirect (CLD) Gene Expression Assay for Baseline Control (Actin) at 6 hours (AID 2283676);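 further: active means increased actin mRNA relative to DMSO vehicle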
Outline: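 Primary human hepatocytes dosed with fresh chemical solutions (vehicle 0.2% DMSO), harvested at 6 h. Actin mRNA quantified by quantitative nuclease protection assay with chemiluminescent read-out, as background control relative to DMSO.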

| SMILES | outcome |
| --- | --- |
| CCOC1Oc2ccc(OS(C)(=O)=O)cc2C1(C)C (stereo unspecified) | inactive |
| C#CCN1C(=O)COc2cc(F)c(N3C(=O)C4=C(CCCC4)C3=O)cc21 | inactive |
| Cc1cc(C)nc(NC(=O)NS(=O)(=O)c2ccccc2C(=O)OC2COC2)n1 | inactive |
| COc1cc(OC)nc(NC(=O)NS(=O)(=O)c2cc(NC=O)ccc2C(=O)N(C)C)n1 | inactive |
| CC(C)(C)C(O)/C(=C\c1ccc(Cl)cc1Cl)n1cncn1 (stereo unspecified) | inactive |
| O=C(O)CCCOc1ccc(Cl)cc1Cl | inactive |
| O=C(O)COc1ccc(Cl)cc1Cl | inactive |
| Oc1ccc(Cl)cc1Cc1ccccc1 | inactive |
| CC(C)OC(=O)Nc1cccc(Cl)c1 | inactive |
| ClC1C(Cl)C(Cl)C(Cl)C(Cl)C1Cl (stereo unspecified) | inactive |
| CNC(=O)Oc1ccccc1OC(C)C | inactive |

Read-out: Cytochrome P450 2B6 (Homo sapiens) (UniProt P20813)
Test: CLD_CYP2B6_6hr: CellzDirect (CLD) Gene Expression Assay for xenobiotic metabolism (CYP2B6) at 6 hours (AID 2283677);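 further: actives raise CYP2B6 transcript above DMSO baseline so AC50 marks an inducer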
Outline: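 Primary human hepatocytes dosed with chemicals at multiple concentrations, vehicle 0.2% DMSO; CYP2B6 mRNA induction measured 6 h after dosing by quantitative nuclease protection assay with chemiluminescence, gain of signal fitted relative to DMSO.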

| SMILES | AC50 | outcome |
| --- | --- | --- |
| CCOC1Oc2ccc(OS(C)(=O)=O)cc2C1(C)C (stereo unspecified) | 2.55 µM (active) | – |
| CCC(C)Nc1c([N+](=O)[O-])cc(C(C)(C)C)cc1[N+](=O)[O-] (stereo unspecified) | 1.53 µM (active) | – |
| COc1nn(CSP(=S)(OC)OC)c(=O)s1 | 2.94 µM (active) | – |
| C#CCN1C(=O)COc2cc(F)c(N3C(=O)C4=C(CCCC4)C3=O)cc21 | 0.301 µM (active) | – |
| Cc1cc(C)nc(NC(=O)NS(=O)(=O)c2ccccc2C(=O)OC2COC2)n1 | – | inactive |
| CCc1ccc(C(=O)NN(C(=O)c2cc(C)cc(C)c2)C(C)(C)C)cc1 | 2.09 µM (active) | – |
| COP(=S)(OC)Oc1ccc([N+](=O)[O-])cc1 | 0.916 µM (active) | – |
| CCOc1nc(NC)nc(NC(=O)NS(=O)(=O)c2ccccc2C(=O)OC)n1 | – | inactive |
| COC(=O)c1ccccc1S(=O)(=O)NC(=O)N(C)c1nc(C)nc(OC)n1 | – | inactive |
| Cc1[nH]c(=O)n(C(C)(C)C)c(=O)c1Cl | – | inactive |
| CC(C)N(C(=O)COc1nnc(C(F)(F)F)s1)c1ccc(F)cc1 | 14.7 µM (active) | – |
| O=[N+]([O-])/N=C1\NCCN1Cc1ccc(Cl)nc1 | – | inactive |
| COc1cc(OC)nc(NC(=O)NS(=O)(=O)c2cc(NC=O)ccc2C(=O)N(C)C)n1 | – | inactive |
| CC(C)(C)C(O)/C(=C\c1ccc(Cl)cc1Cl)n1cncn1 (stereo unspecified) | 0.733 µM (active) | – |
| N#Cc1c(Cl)c(Cl)c(Cl)c(C#N)c1Cl | 20 µM (active) | – |
| O=C(O)CCCOc1ccc(Cl)cc1Cl | – | inactive |
| O=C(O)COc1ccc(Cl)cc1Cl | 0.0448 µM (active) | – |
| CCS(=O)(=O)c1cccnc1S(=O)(=O)NC(=O)Nc1nc(OC)cc(OC)n1 | 11.3 µM (active) | – |
| COP(=S)(OC)Oc1ccc(SC)c(C)c1 | 4.74 µM (active) | – |
| CC(C)OC(=O)Nc1cccc(Cl)c1 | 6.86 µM (active) | – |
| O=[N+]([O-])c1c(Cl)c(Cl)c(Cl)c(Cl)c1Cl | 20 µM (active) | – |
| ClC1C(Cl)C(Cl)C(Cl)C(Cl)C1Cl (stereo unspecified) | 1.43 µM (active) | – |
| CN1CSC(=S)N(C)C1 | – | inactive |
| CNC(=O)Oc1ccccc1OC(C)C | 3.21 µM (active) | – |

Test system: not listed separately
Test: CCTE_Padilla_ZF_144hpf_TERATOSCORE: (Legacy) CCTE's 144 Hour Post-fertilization zebrafish Assay Teratoscore, Padilla Lab (AID 2283679; active means hit-call score of the fitted dose curve at least 0.9, where 1 is the maximum; inactive means score below 0.9;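 on AC50: zebrafish embryos with chorions exposed by immersion from 6-8 hpf to 5 dpf with daily renewal; teratogenicity score from eye scoring of death hatching and malformations at 144 hpf; higher score means more developmental defects relative to DMSO baseline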)
Outline: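 Larvae scored by eye at 144 hpf for death, hatching and malformations after a day in clean Hanks'. Before that, daily-renewed exposure at 80 uM (0.4% DMSO, 26C) from roughly 6-8 hpf through 5 dpf, 4 embryos per chemical.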

| SMILES | outcome | AC50 |
| --- | --- | --- |
| CCOC1Oc2ccc(OS(C)(=O)=O)cc2C1(C)C (stereo unspecified) | inactive | – |
| COc1nn(CSP(=S)(OC)OC)c(=O)s1 | – | 18.2 µM (active) |
| C#CCN1C(=O)COc2cc(F)c(N3C(=O)C4=C(CCCC4)C3=O)cc21 | – | 4.15 µM (active) |
| Cc1cc(C)nc(NC(=O)NS(=O)(=O)c2ccccc2C(=O)OC2COC2)n1 | inactive | – |
| CCc1ccc(C(=O)NN(C(=O)c2cc(C)cc(C)c2)C(C)(C)C)cc1 | inactive | – |
| COP(=S)(OC)Oc1ccc([N+](=O)[O-])cc1 | – | 16.1 µM (active) |
| CCOc1nc(NC)nc(NC(=O)NS(=O)(=O)c2ccccc2C(=O)OC)n1 | inactive | – |
| COC(=O)c1ccccc1S(=O)(=O)NC(=O)N(C)c1nc(C)nc(OC)n1 | inactive | – |
| Cc1[nH]c(=O)n(C(C)(C)C)c(=O)c1Cl | inactive | – |
| CC(C)N(C(=O)COc1nnc(C(F)(F)F)s1)c1ccc(F)cc1 | – | 39.2 µM (active) |
| O=[N+]([O-])/N=C1\NCCN1Cc1ccc(Cl)nc1 | inactive | – |
| COc1cc(OC)nc(NC(=O)NS(=O)(=O)c2cc(NC=O)ccc2C(=O)N(C)C)n1 | inactive | – |
| CC(C)(C)C(O)/C(=C\c1ccc(Cl)cc1Cl)n1cncn1 (stereo unspecified) | – | 8.76 µM (active) |
| N#Cc1c(Cl)c(Cl)c(Cl)c(C#N)c1Cl | – | 0.187 µM (active) |
| O=C(O)CCCOc1ccc(Cl)cc1Cl | – | 15.6 µM (active) |
| O=C(O)COc1ccc(Cl)cc1Cl | inactive | – |
| Oc1ccc(Cl)cc1Cc1ccccc1 | – | 5.12 µM (active) and 9.81 µM (active) and 9.21 µM (active) |
| CCS(=O)(=O)c1cccnc1S(=O)(=O)NC(=O)Nc1nc(OC)cc(OC)n1 | inactive | – |
| COP(=S)(OC)Oc1ccc(SC)c(C)c1 | – | 16.1 µM (active) |
| CC(C)OC(=O)Nc1cccc(Cl)c1 | – | 72.3 µM (active) |
| O=[N+]([O-])c1c(Cl)c(Cl)c(Cl)c(Cl)c1Cl | – | 31.1 µM (active) |
| ClC1C(Cl)C(Cl)C(Cl)C(Cl)C1Cl (stereo unspecified) | – | 42.6 µM (active) |
| CC1(C)C(C=C(Cl)Cl)C1C(=O)OC(C#N)c1ccc(F)c(Oc2ccccc2)c1 (stereo unspecified) | – | 0.345 µM (active) |
| CN1CSC(=S)N(C)C1 | – | 0.196 µM (active) |
| O=C1c2ccccc2C(=O)N1SC(Cl)(Cl)Cl | – | 19.3 µM (active) |
| CNC(=O)Oc1ccccc1OC(C)C | inactive | – |
